Source: the supplement of paper PMC12645437, “Orthogonal IMiD-Degron Pairs Induce Selective Protein Degradation in Cells” (ACS Chemical Biology, 2025)
Over roughly 8,300 sequences, “log2 fold change of degron read counts, EGFP-low vs EGFP+ sorted cells (limma voom), compound-induced degradation” has its median near -1.1; the highest 2% begin near 3.2. The full list was thinned out, with the highest values kept by preference.

T1: CRBN, Q96SW2
T1 chain: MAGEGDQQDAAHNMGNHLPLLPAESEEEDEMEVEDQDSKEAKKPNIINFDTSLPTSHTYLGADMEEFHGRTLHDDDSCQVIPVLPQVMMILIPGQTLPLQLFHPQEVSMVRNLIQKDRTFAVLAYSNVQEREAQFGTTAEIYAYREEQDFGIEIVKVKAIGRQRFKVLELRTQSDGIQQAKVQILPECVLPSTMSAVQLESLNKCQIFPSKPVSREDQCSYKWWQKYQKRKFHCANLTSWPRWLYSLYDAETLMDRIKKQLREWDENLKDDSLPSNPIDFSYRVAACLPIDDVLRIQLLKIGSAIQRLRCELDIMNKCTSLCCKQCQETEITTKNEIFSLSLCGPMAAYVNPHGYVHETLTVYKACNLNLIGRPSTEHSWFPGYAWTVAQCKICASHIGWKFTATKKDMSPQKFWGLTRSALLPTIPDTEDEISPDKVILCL


Molecular target: T1, CRBN, Q96SW2
Experiment: log2 fold change of degron read counts, EGFP-low vs EGFP+ sorted cells (limma voom), compound-induced degradation; higher = more compound-induced degradation of the degron-EGFP fusion; degrons are variants of IKZF1/3 zinc finger 2; compound dose not given here
Details: Jurkat, 18 h
[1] = compound: compound 19 (5-tert-butyl-thalidomide)
[2] = compound: compound 22 (5-morpholino-thalidomide)
[3] = compound: compound 33 (diphenyl IMiD analogue)
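Further: pooled lentiviral library of zinc finger degron-EGFP fusions in mCherry-positive Jurkat cells, FACS-sorted after compound exposure, with degron abundance counted by next-generation sequencing.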

Sequence | log2 fold change of degron read counts [1] | log2 fold change of degron read counts [2] | log2 fold change of degron read counts [3] | log2 fold change of degron read counts (compound: thalidomide)
FDCPICGRVFTQKGNLLRHIKL [46F_47D_49P_50I_52G_53R_54V_55F_67L_, Q9UKT9] | -0.729 | -0.635 | 1.53 | 1.97
FLCNVCGAAFTQKGNLLRHIKL [46F_47L_49N_50V_52G_53A_54A_55F_67L_, Q9UKT9] | -1.6 | -2.27 | -0.522 | -0.568
FSCEICGAAFTQKGNLLRHIKL [46F_47S_49E_50I_52G_53A_54A_55F_67L_, Q9UKT9] | 3.56 | 2.95 | 2.24 | 2.15
FTCEICGAAFTQKGNLLRHIKL [46F_47T_49E_50I_52G_53A_54A_55F_67L_, Q9UKT9] | 3.16 | 3.21 | 2.33 | 3.02
FCCEICGAAFTQKGNLLRHIKL [46F_47C_49E_50I_52G_53A_54A_55F_67L_, Q9UKT9] | 3.72 | 3.1 | 2.29 | 2.46
FKCEICGAAFTQKGNLLRHIKL [46F_47K_49E_50I_52G_53A_54A_55F_67L_, Q9UKT9] | 2.15 | -0.809 | -1.83 | 0.606
FNCEICGAAFTQKGNLLRHIKL [46F_47N_49E_50I_52G_53A_54A_55F_67L_, Q9UKT9] | 3.08 | 1.75 | 0.0717 | 0.718
FACNVCGAMFTQKGNLLRHIKL [46F_47A_49N_50V_52G_53A_54M_55F_67L_, Q9UKT9] | 0.511 | -0.724 | -0.968 | -1.44
FFCDQCGAAFTQKGNLLRHIKL [46F_47F_49D_50Q_52G_53A_54A_55F_67L_, Q9UKT9] | 0.0639 | -0.343 | -0.617 | -2.46
LLCEICGFVCTQKGNLLRHIKL [46L_47L_49E_50I_52G_53F_54V_55C_67L_, Q9UKT9] | -0.934 | -1.38 | 0.0357 | 1.04
LACEICGFVCTQKGNLLRHIKL [46L_47A_49E_50I_52G_53F_54V_55C_67L_, Q9UKT9] | 2.04 | 1.25 | -0.215 | -0.0645
LCCEICGFVCTQKGNLLRHIKL [46L_47C_49E_50I_52G_53F_54V_55C_67L_, Q9UKT9] | 0.511 | 0.955 | 1.53 | 1.13
LQCEICGFVCTQKGNLLRHIKL [46L_47Q_49E_50I_52G_53F_54V_55C_67L_, Q9UKT9] | -0.0768 | 1.31 | 1.38 | 3.4
LFCEICGFVCTQKGNLLRHIKL [46L_47F_49E_50I_52G_53F_54V_55C_67L_, Q9UKT9] | 3.27 | 3.45 | 1.38 | 1.31
LSCEICGFVCTQKGNLLRHIKL [46L_47S_49E_50I_52G_53F_54V_55C_67L_, Q9UKT9] | 1.2 | 1.38 | 0.553 | 0.403
LYCEICGFVCTQKGNLLRHIKL [46L_47Y_49E_50I_52G_53F_54V_55C_67L_, Q9UKT9] | 3.3 | 3.29 | 2.43 | 0.954
LWCEICGFVCTQKGNLLRHIKL [46L_47W_49E_50I_52G_53F_54V_55C_67L_, Q9UKT9] | 2.88 | 3.17 | 2.26 | 0.659
LKCEICGFVCTQKGNLLRHIKL [46L_47K_49E_50I_52G_53F_54V_55C_67L_, Q9UKT9] | -1.72 | -2.04 | -2.48 | -0.691
FCCDVCGACFTQKGNLLRHIKL [46F_47C_49D_50V_52G_53A_54C_55F_67L_, Q9UKT9] | 0.633 | 0.299 | 1.47 | -0.594

Sequence | log2 fold change of degron read counts [1] | log2 fold change of degron read counts [2] | log2 fold change of degron read counts [3] | log2 fold change of degron read counts (compound: thalidomide)
FWCNQCGAKFTQKGNLLRHIKL [46F_47W_49N_50Q_52G_53A_54K_55F_67L_, Q9UKT9] | 0.0883 | 0.432 | -1.2 | -1.53
FTCNQCGRLFTQKGNLLRHIKL [46F_47T_49N_50Q_52G_53R_54L_55F_67L_, Q9UKT9] | -2.58 | -2.81 | -3.15 | -2.31
FYCPICGRVFTQKGNLLRHIKL [46F_47Y_49P_50I_52G_53R_54V_55F_67L_, Q9UKT9] | -0.29 | -0.155 | 0.579 | -1.3
FWCNQCGRTFTQKGNLLRHIKL [46F_47W_49N_50Q_52G_53R_54T_55F_67L_, Q9UKT9] | -1.55 | -1.36 | -1.37 | -1.45
FVCDQCGAPFTQKGNLLRHIKL [46F_47V_49D_50Q_52G_53A_54P_55F_67L_, Q9UKT9] | -1.33 | 0.669 | -0.689 | -0.0169
FICPICGRVFTQKGNLLRHIKL [46F_47I_49P_50I_52G_53R_54V_55F_67L_, Q9UKT9] | -1.47 | -0.445 | 0.321 | 0.637
FGCPICGAWFTQKGNLLRHIKL [46F_47G_49P_50I_52G_53A_54W_55F_67L_, Q9UKT9] | 1.54 | -0.463 | 1.47 | -0.0772
FCCEICGRVFTQKGNLLRHIKL [46F_47C_49E_50I_52G_53R_54V_55F_67L_, Q9UKT9] | -1.06 | -1.44 | -0.0327 | -0.334
FFCEICGASFTQKGNLLRHIKL [46F_47F_49E_50I_52G_53A_54S_55F_67L_, Q9UKT9] | 3.6 | 3.72 | 2.31 | 1.63
FACEICGASFTQKGNLLRHIKL [46F_47A_49E_50I_52G_53A_54S_55F_67L_, Q9UKT9] | 3.67 | 2.8 | 0.948 | 1.06
FLCEICGASFTQKGNLLRHIKL [46F_47L_49E_50I_52G_53A_54S_55F_67L_, Q9UKT9] | 1.8 | -0.0236 | 1.14 | 1.42
FRCEICGASFTQKGNLLRHIKL [46F_47R_49E_50I_52G_53A_54S_55F_67L_, Q9UKT9] | 2.38 | 1.52 | 2.01 | 2.12
FNCEICGASFTQKGNLLRHIKL [46F_47N_49E_50I_52G_53A_54S_55F_67L_, Q9UKT9] | 3.43 | 1.63 | 0.778 | 0.457
FICEICGASFTQKGNLLRHIKL [46F_47I_49E_50I_52G_53A_54S_55F_67L_, Q9UKT9] | 0.541 | 2.73 | 2.39 | 2.95
FECEICGASFTQKGNLLRHIKL [46F_47E_49E_50I_52G_53A_54S_55F_67L_, Q9UKT9] | 2.12 | -0.516 | 1.74 | 2.43
FFCEICGHSFTQKGNLLRHIKL [46F_47F_49E_50I_52G_53H_54S_55F_67L_, Q9UKT9] | -2.6 | -2.19 | -2.73 | -2.65
FWCEICGASFTQKGNLLRHIKL [46F_47W_49E_50I_52G_53A_54S_55F_67L_, Q9UKT9] | 3.83 | 3.81 | 2.56 | 1.42
FVCEICGASFTQKGNLLRHIKL [46F_47V_49E_50I_52G_53A_54S_55F_67L_, Q9UKT9] | 1.36 | 2.28 | 1.92 | 3
FTCEICGASFTQKGNLLRHIKL [46F_47T_49E_50I_52G_53A_54S_55F_67L_, Q9UKT9] | 2.27 | 3.03 | 2.5 | 3
